# Screening results deposited in PubChem BioAssay by National Center for Advancing Translational Sciences (NCATS).
# Sampled rows, rich in hits. Any-hit rate of the full collection: about 3.9%.
# DRV1 agonist: activates human resolvin D1 receptor GPR32. O75388. CHO-K1 GPR32 beta-arrestin PathHunter luminescence, 90 min; zero percent set by DMSO-only wells. activation, % at 76.9 µM. 2.5% of 48,000 active;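 active = activation of at least 60% and not above a set upper limit, about 1 call in 100 departs from these limits; inconclusive = activation of 40% to 60%, or above that upper limit; inactive = activation under 40%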; also: 0% is about no effect
# Target sequence (O75388 whole entry, looked up): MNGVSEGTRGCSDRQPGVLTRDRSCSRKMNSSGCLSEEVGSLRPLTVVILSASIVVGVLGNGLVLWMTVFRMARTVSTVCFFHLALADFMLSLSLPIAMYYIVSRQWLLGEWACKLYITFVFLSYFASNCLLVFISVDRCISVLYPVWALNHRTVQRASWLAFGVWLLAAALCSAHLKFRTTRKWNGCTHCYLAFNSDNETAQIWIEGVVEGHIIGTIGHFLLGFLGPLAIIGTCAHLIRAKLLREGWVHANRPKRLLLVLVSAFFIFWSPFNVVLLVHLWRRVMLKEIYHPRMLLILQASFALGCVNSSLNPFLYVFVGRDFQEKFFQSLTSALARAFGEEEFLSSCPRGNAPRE
#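 CHO-K1 cells stably expressing ProLink-tagged GPR32 and Enzyme Activator-tagged beta-arrestin were seeded at 2,500 cells/well overnight, exposed to compounds for 90 min at 37 °C, then read by beta-Gal complementation chemiluminescence after 1 h detection reagent.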
# p53null 39C kill: selectivity test: cytotoxicity in p53 null cells, nonpermissive temperature. H1299 p53-null (neo) cells, 39C, ATPlite viability, 24 h. Potency, µM (titrated, usually from 46.1 µM), without a hit: at the top dose activity, negative = cell killing, most hits filed as cytotoxic. 0.97% of 55,000 active;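 also: potency is read from the fitted curve at half-maximal effect; 0% = DMSO only and -100% = full killing by 100 µM tamoxifen; nearly all actives have a fitted effect of over 50% in size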
#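 Following overnight plating at 37C (600 cells/well), H1299-neo or H1299-p53A138V cells are dosed up to 46 uM. Incubation lasts 24 hr at 39C before ATP detection.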
# HTT-AS promoter: activators of huntingtin-antisense promoter activity. Potency, µM (top dose mostly 57.5 µM), without a hit: top-dose activity change, positive = activation, usual class: activators. HEK293 HTT-AS promoter firefly luciferase reporter, 24 h; response scale: percent change from vehicle, -100% = no light. 0.24% of 48,000 active; also: potency is read from the fitted curve at half-maximal effect; nearly all actives have a fitted effect of over 55% in size
#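 Firefly luciferase readout (Dual-Glo, 10 min RT) after 24 h, 37 °C compound exposure (final up to 57.5 uM) of HEK293 reporter cells cultured 24 h beforehand; PTC124 at 50 uM final as control inhibitor; activity scaled vehicle 0%, zero RLU -100%.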
# p53null 32C kill: kills p53 null cells at the permissive temperature; H1299-neo p53 null cells, ATP luminescence, 24 h, 32C; Potency, µM (highest dose often 46.1 µM), inactives show top-dose activity change, negative = cytotoxicity, actives largely listed as cytotoxic; 0.62% of 55,000 active; AID 903;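 also: potency is read from the fitted curve at half-maximal effect; 0% = DMSO only and -100% = full killing by 100 µM tamoxifen; nearly all actives have a fitted effect of over 55% in size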
#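 H1299-neo, 600 cells/well; overnight 37C; cpd up to 46 uM, 24 h at 32C; ATPlite luminescence after 20 min RT; normalized to DMSO (0%) and tamoxifen 100 uM (100% kill); Hill-fit AC50.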
# HTT prom inh: HTT promoter inhibition | Potency, µM (series often up to 57.5 µM), for the others: top-dose activity change, negative = inhibition, usual class: inhibitors | HEK293 HTT promoter firefly luciferase reporter, 24 h | AID 1508623 | 0.93% of 48,000 active; also: potency is read from the fitted curve at half-maximal effect; nearly all actives have a fitted effect of over 50% in size
#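 Firefly luciferase readout (Dual-Glo, 10 min RT) after 24 h, 37 °C compound exposure (final up to 57.5 uM) of HEK293 reporter cells cultured 24 h beforehand; PTC124 at 50 uM final as control inhibitor; activity scaled vehicle 0%, zero RLU -100%.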
# An asterisk follows results filed as active; ? = inconclusive; / = not tested or not shown; [ ] = dose if it differs, or a comment. Unless noted, calls follow the shape of the dose curve; as a rule, active = well fitted curve in the direction sought with a large enough effect; inconclusive = small, poorly fitted or top-dose-only effect, or another doubt; inactive = no such curve, though single readings can be large; an effect the other way counts as inactive or inconclusive.
SMILES,DRV1 agonist,p53null 39C kill,HTT-AS promoter,p53null 32C kill,HTT prom inh
NC(=O)Nc1cc(-c2ccc(CN3CCOCC3)cc2)sc1C(N)=O,/,/,21.7µM*,/,24.1%
Cc1cccc(N2CCN(C(=O)Nc3ccc(F)cc3)CC2C)c1 (configuration not stated),63.3*,-3.5%,-11.2%,-3.2%,-11.0%
CCOc1ccc(-c2nnc(SCC(=O)c3ccc(F)cc3)n2-c2ccccc2)cc1,-12.0,-11.1%,-37.2%,-2.8%[9.22 µM],-24.1%
CCOC(=O)c1[nH]c(C)c(C(=O)NCc2cccc(OC)c2)c1C,61.0*,5.6%,-16.3%,0.9%,-23.6%
O=C(CCCn1c(=O)[nH]c2ccsc2c1=O)N1CCN(c2cccc(C(F)(F)F)c2)CC1,91.5*,17.1%,-24.8%,26.5%,?
COc1ccccc1Nc1c2c(nc3ccc(NC(=O)c4cccc(F)c4)cc13)CCCC2,-0.4,10µM*,-93.5%,?,?
CCc1ccc(N(C)S(=O)(=O)c2ccc3[nH]cc(C(=O)NCC4CCCO4)c(=O)c3c2)cc1 (configuration not stated),110.3*,9.7%,-45.1%,0.2%,?
Cc1cc(C)c2c(=O)cc(CSc3nnc(COc4ccccc4C)n3C)[nH]c2c1,24.5,-20.4%,-11.2%,13.2%,-19.9%
CCOC(=O)c1[nH]c2ccccc2c1NC(=O)c1ccccc1OC,6.4,15.8µM*,-27.1%,7.2%,-24.0%
COc1ccc(CCC(=O)Nc2nc3ccc(Cl)cc3s2)cc1OC,/,/,14.9%,/,?
COc1cc(OC)cc(-c2cc3nc(C)c(CCC(=O)NCc4ccc(Cl)cc4)c(C)n3n2)c1,-2.2,-16.6%,-86.5%,0.0%,5.01µM*
CCc1ccc(CN(C(=O)c2cc3ccccc3oc2=O)C2CCS(=O)(=O)C2)cc1 (configuration not stated),-4.3,-21.2%,3.55µM*,-1.4%,54.3%
NNc1nncc2ccccc12,27.1,/,7.69µM*,/,20.3%
O=C(/C=C/N1C[C@@H]2C[C@@H]1CN2c1ccccn1)c1ccccc1O,/,/,/,/,-10.7%
Cc1ccc(O)c(NC(=O)CCSc2nc(-c3ccco3)cc(C(F)(F)F)n2)c1,73.6*,?,-12.8%,-4.0%,?
CCN(CCCNC(=O)COc1cc(=O)n(CC)c2ccccc12)c1ccccc1,/,-8.4%,/,-4.5%,/
O=C(COC(=O)CCCC1=NS(=O)(=O)c2ccccc2N1)Nc1ccc(Br)cc1,?,5.4%,-18.9%,-4.9%,-9.7%
COc1cc(OC)cc(-c2cc3nc(C)c(CCC(=O)Nc4ccc(C(C)=O)cc4)c(C)n3n2)c1,-3.2,-27.5%,-78.1%,-0.7%,3.16µM*
COc1ccc(CC2=NN3C([C@@H](CCc4ccccc4)[C@@H](C)O)=NC(C)C3C(=O)N2)cc1OC (some centres not stated),/,/,7.69µM*,/,45.1%
CN1N=C(N)c2cn([C@@H]3O[C@H](COP(=O)(O)O)[C@@H](O)[C@@H]3O)c3ncnc1c23,/,/,-15.9%,/,-15.3%
CCc1ccc(NC(=O)Cn2nc(C(F)(F)F)c3c2CCCC3)cc1,6.7,-6.6%,-15.8%,-10.4%,-21.2%
O=c1[nH]c(=O)n([C@H]2C[C@@H](O)[C@@H](CO)O2)cc1I,/,/,-10.0%,/,23.2%
COc1ccc(CCNC(=O)CCCn2c(=O)c3ccccc3n(CC(=O)Nc3cc(Cl)ccc3C)c2=O)cc1OC,26.6,12.6µM*,-46.1%,?,-9.0%
COc1ccc(N2CCN(CCCNC(=O)c3c(C)nn(-c4ccc(F)cc4)c3-n3cccc3)CC2)cc1,63.4*,7.9%,-35.3%,-9.3%,?
COC(=O)c1c(SCC(=O)Nc2cccc(Cl)c2C)[nH]c2ccccc2c1=O,-16.7,10µM*,10.2%,-14.6%,-5.8%
SMILES,DRV1 agonist,p53null 39C kill,HTT-AS promoter,p53null 32C kill,HTT prom inh
Oc1c(C(c2ccc(Cl)cc2Cl)N2CCN(Cc3ccccc3)CC2)sc2nc(-c3ccco3)nn12 (configuration not stated),-7.8,-4.1%,10.0%,18.4%,12.4%
COCCCNC(=O)Cn1c(=O)n(Cc2ccc(C(=O)NCc3ccc(C)cc3)cc2)c(=O)c2ccccc21,98.3*,2.8%,-13.8%,0.1%,3.4%
CCOc1ccc(NC(=O)Cn2c(=O)cc(C)c3c(C)nn(C)c32)cc1,18.4,2.6%,-14.1%,-5.2%,-24.1%
Cc1coc2cc3oc(=O)c(CCC(=O)N4CCCCC4)c(C)c3cc12,106.8*,-5.5%,/,-3.1%,/
COc1ccc(/C=C/C(=O)Nc2ccc3nc4c(c(Nc5ccccc5OC)c3c2)CCCC4)cc1,-22.7,?,-94.2%,-8.6%,?
CCOc1ccccc1CNC(=O)c1cnc2sc(N3CCC(C)CC3)nn2c1=O,-10.7,-7.0%,/,-5.8%,/
CC(C)(C)c1ccc(S(=O)(=O)N2CCC(c3ccncc3)CC2)cc1,-0.7,?,-88.4%,?,15.8µM*
CCOC(=O)N1CCc2c(sc(NCc3ccc(OCC)cc3)c2C(=O)Nc2ccc(OC)cc2OC)C1,?,-15.7%,-82.0%,-3.6%,10µM*
CCCN(CCC)CCNC(=O)C1CCN(c2nc3ccc(CC)cc3s2)CC1,-2.4,?,?,?,24.7%
O=C(Nc1noc2ccccc12)c1ccc(F)cc1,-23.8,?,?,12.6µM*,60.0%
CC1CCN(c2nc3ccc(C(=O)NC(C)C)cc3s2)CC1,?,-21.5%,?,-9.1%,-83.1%
Cc1ccc(Cn2c(CCCNC(=O)c3ccco3)nc3ccccc32)cc1,23.8,-15.1%,/,-2.8%,/
COc1ccccc1CNC(=O)CCc1c(C)nc2cc(-c3ccccc3OC)nn2c1C,-0.5,-10.3%,-37.5%,-0.4%,?
Cc1nc2cc(-c3ccccc3)nn2c(C)c1CCC(=O)NCc1cccc(Cl)c1,22.6,-26.5%,-71.2%,-0.6%,12.6µM*
CC(C)(C)NCC(O)COc1ccccc1OCC1CCCO1 (configuration not stated),-8.7,/,-7.5%,/,1.3%
Cc1ccc(Cl)cc1N1CCN(C(=O)C2CCCN(Cc3nc(-c4cccc(Cl)c4)oc3C)C2)CC1 (configuration not stated),7.5,?,-46.1%,-0.6%,35.5µM*
CCOc1ccc(CCNC(=O)CCCc2cc(-c3ccc(OCC)cc3)on2)cc1,16.6,-11.1%,-77.5%,0.9%,0.316µM*
COc1ccc(-c2cn3nc(N4CCC(C(=O)Nc5ccc(Cl)cc5C)CC4)sc3n2)cc1,1.6,-11.9%,-8.6%,-21.9%,-7.9%
COC(=O)/C=C\C(=O)OC,-7.8,/,1.6%,/,-1.4%
O=C(CSc1nc2cc3ccccc3cc2[nH]1)Nc1cccc(C(F)(F)F)c1,93.9*,?,7.4%[11.5 µM],?,-26.1%
O=C1NC(=O)C(=Cc2ccc3c(c2)OC(F)(F)O3)S1,/,/,-19.4%,/,-24.0%
Cc1nc2scc(C)n2c(=O)c1S(=O)(=O)Nc1ccc(N2CCN(S(C)(=O)=O)CC2)cc1,79.6*,-22.8%,/,-15.1%,/
